PubChem BioAssay (NCI)
The panel holds about 83,000 compounds, 20% with a hit somewhere; the sample as a whole holds those more often.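 Growth was measured after 48 h exposure to one concentration of compound in 96-well plates. Values under 10 count as active.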 A number with no mark means an inactive call. Calls of active or inactive are those of the source.

system: OVCAR-4 ovarian; test: NCI-60 one-dose screen, 48 h (100 = growth as untreated, 0 = no growth, -100 = all killed); conditions: 10 µM unless noted
Description: Growth inhibition of the OVCAR-4 human tumor cell line is measured as a screen for anti-cancer activity. Cells are grown in 96 well plates and exposed to the test compound for 48 hours. Compounds are tested at a single concentration, which is 10^-5 M for most compounds. The reported endpoint is percent growth (GI% or GIPRCNT), where numbers from 0 - 100% represent growth inhibition, and numbers from -100% - 0 represent cell death. For example, a value of 40 represents 60% growth inhibition. A value of 0 means no net growth occurred over the course of the experiment. A value of -40 indicates 40% of cells at the beginning of the experiment died by the end of the experiment. A value of -100 means all cells are dead at the end of the experiment.
NCI-60 Human Tumor Cell Lines Screen was performed using the standard one-dose NCI protocol, which is described in more detail at https://dtp.cancer.gov/discovery_development/nci-60/default.htm.
Compounds with GIPRCNT values below 10 were considered active. Activity score was based on GIPRCNT using the following formula: […]
Score is 0 for GIPRCNT values of 100 or above, 50 for GIPRCNT values of 0, and 100 for GIPRCNT values of -100.

SMILES	growth
Cc1cc2c(C(C)C)c(O)c(O)c(C=NCCCCC(=O)O)c2c(O)c1-c1c(C)cc2c(C(C)C)c(O)c(O)c(C=NCCCCC(=O)O)c2c1O	44.2%
CCn1cc(C(=O)O)c(=O)c2cc(F)c(N3CCN(S(=O)(=O)c4c(C)cc(C)cc4C)CC3)cc21	91.4%
CC(C)(C)OC(=O)N[C@@H](Cc1ccccc1)C(=O)N(Cc1ccccc1)C1(C(=O)NCc2ccccc2)CCN(Cc2ccccc2)CC1	24.2%
CN(C)c1nc(N)c(N=O)c(N)n1	108%
COc1cc(/C=C2\C=C(c3ccc(F)cc3)N(Cc3ccccc3)C2=O)cc(OC)c1OC	51%
O=P([O-])(O)OP(=O)([O-])O.[NH-][C@H]1CCCC[C@@H]1[NH-].[OH-].[OH-].[Pt+4]	109%
COc1ccc(S(=O)(=O)Nc2cc(/C=C\c3cc(OC)c(OC)c(OC)c3)cc(OC)c2OC)cc1OC	39.7%
CCc1cccc(C)c1NC(=O)c1sc2nc3c(cc2c1N)C(=O)CCC3	76.3%
Cc1ccc(-c2csc3nc(C)c(CCCl)c(=O)n23)cc1	82.1%
CC[C@]1(O)C[C@@H]2CN(Cc3c([nH]c4ccccc34)[C@@](C(=O)OC)(c3cc4c(cc3OC)N(C)[C@H]3[C@@](O)(C(=O)OC)[C@H](OC(C)=O)[C@]5(CC)[C@@H]6C[C@@H]6CN6CC[C@]43[C@@H]65)C2)C1	34.9%
O=C(Nc1ccc(F)cc1)c1cc([N+](=O)[O-])ccc1O	70.5%
Cc1ccc2nc(-c3c(N)n[nH]c3CCCO)[nH]c(=O)c2c1	106%
Nc1nc(N)c2nc(CNc3ccc(C(=O)CC(CCC(=O)O)C(=O)O)cc3)cnc2n1 (stereo not given)	79.9%
Cc1nc(Nc2cccnc2)sc1C(=O)/C=C/c1ccc(F)cc1	63.8%
Nc1c(C(=O)Nc2ccccc2)sc2nc3c(cc12)CCC3	78.9%
COc1cc2c(cc1OCCCCn1c(-c3cc(=O)c4ccccc4o3)nc3ccccc31)N=C[C@@H]1CCCN1C2=O	108%
CC(Cc1nnc(SCC(=O)Nc2ccc(I)cc2)n1N)c1ccccc1 (stereo not given)	172%
COc1ccc(C2CC(c3cccs3)=NN2c2ccc(S(=O)(=O)NC(=O)NCc3cccc(OC)c3)cc2)cc1 (stereo not given)	103%
COc1cc(Cn2c(-c3nonc3N)nc3ccccc32)ccc1C	62.6%
COc1cc(Br)c(OC)cc1Br	102%

SMILES	growth
Clc1cccc(Cl)c1Cn1c(-c2cncs2)nc2ccccc21	82.1%
CCO/C=N/NC(=O)c1ccncc1	109%
CN(C)c1ccc(/C=C\N=Nc2ccc(Br)cc2)cc1	65%
CC/C=C\C[C@H](O)C/C=C1/C(=O)C(Cl)=C[C@@H]1C/C=C\CCCC(=O)O	63.2%
Cc1cc(Cl)ccc1OC(C)C(=O)Nc1nnc(C2CC2)s1 (stereo not given)	104%
CCCCCC/C=C\CCCCCCCCOc1ccc(CCOP(=O)(O)OCC[N+](C)(C)C)cc1	86.1%
CC(C)C[C@H](NC(=O)Cn1ccc(NCc2ccccc2)cc1=O)B(O)O	48.2%
C#CCC1(c2ccc(F)c(F)c2)NS(=O)(=O)c2ccccc21 (stereo not given)	105%
CCn1c(=O)c2c(=O)c3c4c(oc3oc2c2ccccc21)C(=O)c1ccccc1C4=O	-99.5% (active)
NC(C(=O)O)C(O)c1ccc(OCc2ccccc2)c(OCc2ccccc2)c1 (stereo not given)	107%
COc1ccc(-c2nc(-c3nc4ccc(F)cc4[nH]3)cc3c2[nH]c2ccccc23)cc1	45.8%
O=[N+]([O-])c1c(S(=O)(=O)O)cc2cc(S(=O)(=O)O)ccc2c1[N+](=O)[O-]	114%
Nc1nc(-c2cc3ccccc3o2)cc(=O)c(=O)[nH]1	102%
CC/C=C\C/C=C\C[C@H](O)C/C=C1/C(=O)C=C[C@H]1C/C=C\CCC(=O)OC	43.3% [8.25 µM]
COc1cc(/C=C/C(=O)c2ccccc2O)ccc1OCCCOc1cc2c(cc1OC)C(=O)N1CCC[C@H]1C=N2	-2.17% (active)
NC(CC(N)C(=O)O)C(=O)O (stereo not given)	99.2%
COc1ccccc1CNCCCN1C(=O)c2ccc3c4c(ccc(c24)C1=O)C(=O)N(CCCNCCCCNCCCCN)C3=O	-33.8% (active)
COc1cccc(NC(=O)Cn2cc3c(=O)oc4ccccc4c3n2)c1	92.8%
COc1ccc(S(=O)(=O)N2CCN(c3cc4c(cc3F)c(=O)c(C(=O)O)cn4C3CC3)CC2)c(OC)c1	101%
Cn1cc(C=O)c2ccccc21	101%
